Read-outs that look alike come from different tables or passages of the source.

Data on 16 compounds can be found in publication PMC5540273 (PLoS ONE, 2017).

Test [1] has as its system T1, YANK1.
T1 construct: gene STK32A
Conditions: concentration: 1 μM, replicates: in singlicate; n = 1.

Test [2] has as its system T2, YANK2.
T2 construct: gene STK32B
Conditions: concentration: 1 μM, replicates: in singlicate; n = 1.

Test [3] relates to T3, YANK3.
T3 construct: gene STK32C
Conditions: concentration: 1 μM, replicates: in singlicate; n = 1.

Test [4] concerns T4, YES.
T4 construct: gene YES1
Conditions: concentration: 1 μM, replicates: in singlicate; n = 1.

Test [5] relates to T5, YSK1.
T5 construct: gene STK25
The note with it: concentration: 1 μM, replicates: in singlicate; n = 1.

Test [6] deals with T6, YSK4.
T6 construct: gene MAP3K19
The note with it: concentration: 1 μM, replicates: in singlicate; n = 1.

Test [7] concerns ZAK. The note with it: concentration: 1 μM, replicates: in singlicate; n = 1.
Test [8] has as its system ZAP70. The note with it: concentration: 1 μM, replicates: in singlicate; n = 1.
Test [9] has as its system T7, p38-alpha.
T7 construct: gene MAPK14
The note with it: n = 1.

Test [10] concerns T8, p38-beta.
T8 construct: gene MAPK11
Conditions: concentration: 1 μM, replicates: in singlicate; n = 1.

Test [11] relates to p38-delta. The note with it: concentration: 1 μM, replicates: in singlicate; n = 1.
The test system of test [12] is T9, p38-gamma.
T9 construct: gene MAPK12
The note with it: concentration: 1 μM, replicates: in singlicate; n = 1.

Setting [13] is: concentration: 1 μM, replicates: in singlicate.
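Note: KINOMEscan kinase panel screen.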

For the compound `O=C(NCc1cccs1)c1cc(C(=O)c2c(Cl)cccc2Cl)c[nH]1` [GW823670], the “%Inh” value in test [1] is 0%; in [2], 0%; in test [3], 0%; in [4], 0%; in test [5], 11%; in test [6], 0%. Besides, the “%Inh” value in test [7] amounted to 0%; in [8], 0%; in test [9] (1 µM) it was 23%; in [10], 9%; in [11] it was 0%; in test [12] it was 0%.
Regarding `OCCCNc1nccc(-c2c(-c3cccc(C(F)(F)F)c3)nn3cc(C(F)(F)F)ccc23)n1` [GW630813], the “%Inh” value in test [1] was determined as 0%; in test [2] it was 0%; in test [3], 0%; in test [4], 0%; in test [5], 1%; in test [6] it was 2%. Besides, the “%Inh” value is given as 0% in [7]; 0% in test [8]; 99.4% in test [9] (setting [13]); 30% in test [10]; 20% in [11]; 0% in [12].
As for `COc1cc2ncn(-c3cc(OCCCc4ccccc4)c(C(N)=O)s3)c2cc1OC` [GSK205189], the “%Inh” value in [1] worked out at 0%; in test [2] it was 0%; in test [3], 19%; in [4], 0%; in test [5] it was 0%; in test [6], 0%. Moreover, the “%Inh” value in test [7] is reported as 0%; in test [8], 0%; in test [9] (setting [13]), 0%; in [10], 0%; in test [11] it was 6%; in test [12] it was 0%.
`COc1ccc(Nc2nccc(N3CCC(NS(=O)(=O)c4ccc(NC(C)=O)cc4)C3)n2)cc1` (stereo not drawn) [GSK1379729]: the “%Inh” value was 8% in [1]; 3% in [2]; 0% in test [3]; 10% in test [4]; 0% in [5]; 1% in test [6]. Besides, the “%Inh” value in test [7] amounted to 24%; in [8] it was 0%; in test [9] (setting [13]) it was 82%; in [10], 17%; in [11] it was 30%; in [12], 17%.
`Nc1nc(N)c2nc(-c3ccccc3)[nH]c2n1` [SKF-12778]: the “%Inh” value in test [1] is 0%; in test [2] it was 1%; in [3], 13%; in test [4], 11%; in [5], 0%; in [6] it was 68%. For the same compound, the “%Inh” value is recorded as 22% in [7]; 14% in test [8]; 0% in [9] (setting [13]); 7% in test [10]; 19% in test [11]; 0% in test [12].
In the case of `Nc1ncnc2c1ncn2-c1cccc(F)c1` [SKF-97560], the “%Inh” value came to 17% in test [1]; 0% in test [2]; 0% in test [3]; 16% in test [4]; 0% in test [5]; 40% in test [6]. Also, the “%Inh” value was 26% in test [7]; 21% in [8]; 0% in test [9] (setting [13]); 0% in test [10]; 0% in test [11]; 48% in test [12].
Consider `Cc1ccc(-c2ccc3c(ccc4sc5c(c43)NC[C@@H](C)N=C5N(C)C)n2)cn1`, for which the “%Inh” value in test [1], in [2], in [3], in [4], in test [5] and in test [6] was 0% each time. Moreover, the “%Inh” value is 0% in [7]; 0% in test [8]; 0% in test [9] (setting [13]); 0% in test [10]; 10% in test [11]; 14% in test [12].
With `CN1C(=O)C(Nc2cc(Cl)c(O)c(Cl)c2)=C(c2ccc(Cl)cc2)C1=O` [SB-404321], the “%Inh” value in test [1], in test [2], in [3], in test [4], in test [5] and in [6] was 0% throughout. Besides, the “%Inh” value in test [7] is 0%; in test [8], 0%; in [9] (setting [13]) it was 2%; in test [10] it was 0%; in [11] it was 21%; in test [12] it was 23%.
On to `Cn1c(=O)c(F)c(Nc2ccc(I)cc2F)c2c(=O)n(OC[C@H](O)CO)cnc21`, for which the “%Inh” value is 0% in [1]; 10% in test [2]; 0% in test [3]; 0% in test [4]; 0% in test [5]; 0% in [6]. The “%Inh” value in [7] was 19%; in [8] it was 0%; in test [9] (setting [13]), 13%; in test [10], 11%; in [11], 0%; in test [12], 39%.
For the compound `COc1cc2ncn(-c3cc(OCc4ccc(S(C)(=O)=O)cc4)c(C(N)=O)s3)c2cc1OC` [GW869979], the “%Inh” value was 7% in test [1]; 0% in test [2]; 0% in test [3]; 28% in test [4]; 0% in test [5]; 57% in test [6]. The “%Inh” value in test [7] stood at 0%; in test [8], 17%; in test [9] (setting [13]), 1%; in [10], 1%; in test [11], 0%; in test [12] it was 24%.
Turning to `CN1C(=O)C(Nc2ccccc2)=C(c2ccccc2)C1=O` [SB-300079], the “%Inh” value in [1] stood at 0%; in [2], 2%; in test [3], 0%; in test [4], 0%; in test [5], 3%; in [6] it was 8%. Further, the “%Inh” value in test [7] worked out at 0%; in test [8], 23%; in test [9] (setting [13]), 0%; in [10], 10%; in test [11], 0%; in [12], 0%.
Regarding `Cc1cccc(-c2cc(-c3c[nH]nc3-c3ccccn3)ccn2)c1` [GW679395], the “%Inh” value in test [1] is on record as 0%; in test [2], 0%; in [3], 15%; in [4], 29%; in test [5] it was 0%; in test [6] it was 36%. For the same compound, the “%Inh” value is 0% in [7]; 0% in [8]; 47% in test [9] (setting [13]); 0% in [10]; 44% in test [11]; 12% in test [12].
For `COC(=O)c1c(-c2ccccc2)c2cc(Br)ccc2c(=O)n1Cc1ccc(S(C)(=O)=O)cc1`, the “%Inh” value worked out at 0% in [1]; 6% in test [2]; 36% in test [3]; 0% in test [4]; 4% in [5]; 13% in test [6]. The “%Inh” value in test [7] amounted to 32%; in test [8], 0%; in test [9] (setting [13]), 17%; in test [10], 9%; in test [11] it was 38%; in test [12], 29%.
For the compound `Nc1ncnc2c1ncn2-c1cccc2ccccc12` [SKF-97184], the “%Inh” value in test [1] was determined as 0%; in test [2], 80%; in test [3], 4%; in test [4] it was 0%; in test [5] it was 12%; in test [6], 23%. Further, the “%Inh” value in test [7] amounted to 0%; in test [8], 37%; in test [9] (setting [13]), 0%; in [10], 0%; in test [11] it was 0%; in test [12], 0%.
With `Cc1cc(Nc2nc(-c3cccc(C)n3)nc3ccccc23)ccn1` [GW872411], the “%Inh” value in test [1], in test [2], in [3], in [4], in test [5] and in test [6] was 0% in each case. Moreover, the “%Inh” value in [7] is given as 0%; in test [8] it was 0%; in test [9] (setting [13]), 20%; in test [10], 0%; in test [11] it was 0%; in test [12], 0%.
Turning to `COc1cc2ncn(-c3cc(OCc4ccncc4)c(C(N)=O)s3)c2cc1OC` [GSK336313], the “%Inh” value is given as 8% in [1]; 0% in test [2]; 4% in [3]; 0% in test [4]; 35% in [5]; 30% in test [6]. The “%Inh” value in [7] is 1%; in [8], 0%; in test [9] (setting [13]), 5%; in test [10], 0%; in test [11], 42%; in test [12], 0%.
